Assay results from the supplement of paper PMC10503962.

System: Trichuris muris adult worms
Experiment: mean motility score (Paragon pixel variance) of adult worms (arbitrary units); higher = more motile worms, i.e. less anthelmintic effect; extreme values may be limits of the assay
Details: 100 µM; 24 h
Procedure: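 Primary ex vivo screen of 409 approved drugs against adult Trichuris muris worms: one worm per well in RPMI-1640 with penicillin/streptomycin, 100 µM drug in 1% DMSO, 37 °C, 5% CO2 for 24 h. Motility was recorded with INVAPP (200-frame movies) and scored with the Paragon pixel-variance algorithm. Values are means of triplicate wells run on three occasions; levamisole was the positive control and DMSO the negative control.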

SMILES	mean motility score
CCCC(=O)O[C@]1(C(=O)COC(C)=O)CC[C@H]2[C@@H]3C[C@H](F)C4=CC(=O)C=C[C@]4(C)[C@@]3(F)[C@@H](O)C[C@@]21C [difluprednate]	3520
O=C(O)CNC(=O)c1ccccc1I [iodohippurate]	3580
Cc1cc(C2CCCCC2)n(O)c(=O)c1 [ciclopirox]	3190
CNCC[C@H](Oc1cccc2ccccc12)c1cccs1.Cl [duloxetine hydrochloride]	2.67
CC[C@H](C)C(=O)O[C@H]1C[C@@H](C)C=C2C=C[C@H](C)[C@H](CC[C@@H]3C[C@@H](O)CC(=O)O3)[C@H]21 [lovastatin]	96.7
Cc1ccc(Nc2nccc(N(C)c3ccc4c(C)n(C)nc4c3)n2)cc1S(N)(=O)=O [pazopanib]	1830
Cc1c(N(C)C)c(=O)n(-c2ccccc2)n1C [aminopyrine]	2250
COC(=O)C1=C(C)NC(C)=C(C(=O)OCCN(C)Cc2ccccc2)C1c1cccc([N+](=O)[O-])c1 (stereo not given) [nicardipine]	0
CCN(Cc1ccncc1)C(=O)C(CO)c1ccccc1 (stereo not given) [tropicamide]	2030
CCN1CCN(c2cc(-c3ccc(F)cc3)c3c(n2)CCCCCC3)CC1 [blonanserin]	3080
CCOc1cc2ncc(C#N)c(Nc3ccc(OCc4ccccn4)c(Cl)c3)c2cc1NC(=O)/C=C/CN(C)C [neratinib]	1890
COc1c(C)c2c(c(O)c1C/C=C(\C)CCC(=O)O)C(=O)OC2 [mycophenolic acid]	2100
COC(=O)C1=C(C)NC(C)=C(C(=O)OCCN2CCN(C(c3ccccc3)c3ccccc3)CC2)C1c1cccc([N+](=O)[O-])c1.Cl (stereo not given) [manidipine hydrochloride]	1540
CN(CCOc1ccc(CC2SC(=O)NC2=O)cc1)c1ccccn1 (stereo not given) [rosiglitazone]	603
COc1cc(N)c(Cl)cc1C(=O)NC1CCN(CCCOc2ccc(F)cc2)CC1OC.O (stereo not given) [cisapride monohydrate]	2840
CC(C)C(=O)Nc1ccc([N+](=O)[O-])c(C(F)(F)F)c1 [flutamide]	113
CCCNC(=O)NS(=O)(=O)c1ccc(Cl)cc1 [chlorpropamide]	2860
CCOc1ccc2ccccc2c1C(=O)N[C@@H]1C(=O)N2[C@@H]1SC(C)(C)[C@@H]2C(=O)[O-].O.[Na+] [nafcillin sodium monohydrate]	3570
CN(C)C/C=C/C(=O)Nc1cc2c(Nc3ccc(F)c(Cl)c3)ncnc2cc1O[C@H]1CCOC1 [afatinib]	0
c1ccc(CC2=NCCN2)cc1 [tolazoline]	1230

SMILES	mean motility score
CC1=C(/C=C/C(C)=C/C=C/C(C)=C/CO)C(C)(C)CCC1 [retinol]	2970
NS(=O)(=O)c1cc2c(cc1Cl)NC(CSCc1ccccc1)=NS2(=O)=O [benzthiazide]	3040
Cl.Cl.NCCc1c[nH]cn1 [histamine dihydrochloride]	2750
Cl.Clc1ccccc1CN1CCc2sccc2C1 [ticlopidine hydrochloride]	663
OCCN(CCO)c1nc(N2CCCCC2)c2nc(N(CCO)CCO)nc(N3CCCCC3)c2n1 [dipyridamole]	2870
CCN[C@H]1C[C@H](C)S(=O)(=O)c2sc(S(N)(=O)=O)cc21 [dorzolamide]	2540
C[C@@](Cc1ccc(O)c(O)c1)(NN)C(=O)O [S-carbidopa]	3900
Cc1cn([C@H]2C=C[C@@H](CO)O2)c(=O)[nH]c1=O [stavudine]	2180
CC12CC3CC(C)(C1)CC(N)(C3)C2.Cl [memantine hydrochloride]	2620
CCCCCCCCCCCCCCCCOP(=O)([O-])OCC[N+](C)(C)C [miltefosine]	2810
O=C(O)COC(=O)Cc1ccccc1Nc1c(Cl)cccc1Cl [aceclofenac]	972
C[C@@H](c1ncncc1F)[C@](O)(Cn1cncn1)c1ccc(F)cc1F [voriconazole]	4350
Cc1c(O)cccc1C(=O)N[C@@H](CSc1ccccc1)[C@H](O)CN1C[C@H]2CCCC[C@H]2C[C@H]1C(=O)NC(C)(C)C [nelfinavir]	1430
Nc1nc(N)c2nc(-c3ccccc3)c(N)nc2n1 [triamterene]	2070
CC(=O)OCC(=O)[C@@]1(O)CC[C@H]2[C@@H]3CCC4=CC(=O)CC[C@]4(C)[C@H]3[C@@H](O)C[C@@]21C [hydrocortisone acetate]	3080
COc1cc2c(Oc3ccc4[nH]c(C)cc4c3F)ncnc2cc1OCCCN1CCCC1 [cediranib]	0
N=C(N)NCCN1CCCCCCC1.N=C(N)NCCN1CCCCCCC1.O=S(=O)(O)O [guanethidine sulfate]	2380
O=C1c2c(O)ccc(O)c2C(=O)c2c(NCCNCCO)ccc(NCCNCCO)c21 [mitoxantrone]	1350
CC(=O)OC[C@H]1O[C@@H](n2ncc(=O)[nH]c2=O)[C@H](OC(C)=O)[C@@H]1OC(C)=O [azaribine]	3970
NS(=O)(=O)Cc1noc2ccccc12 [zonisamide]	2960
